{"source": "PubChem BioAssay AID624167", "about": "(Sanford-Burnham Center for Chemical Genomics, 2012)"}
{"assay": "Peg3 promoter luciferase inhibitors, potency, dose response, cell-based, HeLa, CREF/GAPDH counter-screen panel (AID 624167)", "conditions": "CREF/GAPDH counter-screens; run 2, dose range 1, at 100 µM (top of the series)", "units": {"inhibition": "%"}}
{"smiles": "COc1cc2nc(CN3CC=C(c4ccccc4)CC3)[nH]c(=O)c2cc1OC", "inhibition": 59.5}
{"smiles": "CC1=CC2/C=C(\\C)CCC(O)C(O)/C=C/C(=O)C23C(=O)NC(CC(C)C)C3C1C", "note": "(stereo not drawn)", "inhibition": 100}
{"smiles": "CC(=O)OC1CC[C@]2(C#N)[C@H]3CC[C@]4(C)[C@H](C5C=CC(=O)O5)CCC4(O)C3CCC2(O)C1", "note": "(stereo partly drawn)", "inhibition": 83.6}
{"smiles": "CC(=O)OC1(C)CC(C)C(=O)C(C(O)CC2CC(=O)NC(=O)C2)C1", "note": "(stereo not drawn)", "inhibition": 95.8}
{"smiles": "O=C(CSC1c2ccccc2-c2ccccc21)N/N=C/c1ccccc1O", "inhibition": 53.7}
{"smiles": "COC(COC(N)=O)C1=C(N2CC2)C(=O)C(C)=C(N2CC2)C1=O", "note": "(stereo not drawn)", "inhibition": 89}
{"smiles": "C=Cc1cc(OC)c2c(c1)c(=O)oc1c2cc(OC)c2c(O)ccc(C3OC(C)C(O)C(C)(O)C3O)c21", "note": "(stereo not drawn)", "inhibition": 40.5}
{"smiles": "CCC(c1nnnn1-c1ccc2c(c1)OCCO2)N1CCC(n2c(=O)[nH]c3ccccc32)CC1", "note": "(stereo not drawn)", "inhibition": 100}
